In the supplement of paper PMC10981050:
“And” between values parts separate entries of the source, which are not always exact repeats. Equal values may be shown once. Where a name gives a salt, the structure may show the parent alone.

Key:
Experiment in all cases: cell viability relative to vehicle control; higher = less cytotoxic
Conditions in all cases: 10 µM
K562 = test system: K562
Outline: (§1)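 After removal of identity-inconsistent compounds, the Selleck bioactive, kinase and epigenetic probe libraries were screened on CRISPR-edited mutant clones and isogenic wild-type clones of four leukaemia lines. Plates were 384-well, each well holding 2000 cells in 50 µL medium and receiving a single 10 µM acoustically dispensed dose. CellTiter-Glo luminescence was read 48 h later, after the supernatant was taken off. Genedata Screener was used to express viability as percent of the on-plate vehicle control.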

MARIMO = test system: MARIMO
Outline: as §1

MOLM14 = test system: MOLM14
Outline: as §1

OCI-AML2 = test system: OCI-AML2
Outline: as §1

| Structure (SMILES) | cell viability (K562; SRSF2 genotype: SRSF2 P95H/wt) | cell viability (K562; SRSF2 genotype: SRSF2 wt/wt) [%] | cell viability (MARIMO; SRSF2 genotype: SRSF2 P95H/wt) [%] | cell viability (MARIMO; SRSF2 genotype: SRSF2 wt/wt) [%] | cell viability (MOLM14; SRSF2 genotype: SRSF2 P95H/wt) [%] | cell viability (MOLM14; SRSF2 genotype: SRSF2 wt/wt) [%] | cell viability (OCI-AML2; SRSF2 genotype: P95H/wt) [%] | cell viability (OCI-AML2; SRSF2 genotype: wt/wt) [%] |
| --- | --- | --- | --- | --- | --- | --- | --- | --- |
| OC(CNc1ccccc1)Cn1c2ccc(Br)cc2c2cc(Br)ccc21 (stereo unspecified) | 74.2% and 72.5% | 66.2 | 85.1 | 98.2 | 87.2 | 58.1 | 52.3 | 83.5 |
| C=C[C@@H]1C2=CCOC(=O)C2=CO[C@H]1O[C@@H]1O[C@H](CO)[C@@H](O)[C@H](O)[C@H]1O [Gentiopicroside] | 97.2% and 95.7% | 96.3 | 94.5 | 99 | 98.5 | 104 | 94 | 108 |
| C=C(C)[C@H]1Cc2c(ccc3c2O[C@@H]2COc4cc(OC)c(OC)cc4[C@@H]2C3=O)O1 [Rotenone (Barbasco)] | 12.8% and 22.4% | 23.4 | 5.86 | 10.5 | 15.6 | 3.2 | 9.69 | 13.8 |
| CC[C@@]1(O)C(=O)OCc2c1cc1n(c2=O)Cc2cc3ccccc3nc2-1 [Camptothecin] | 27.3% and 26.7% | 21.8 | 5.71 | 3.67 | 3.1 | 1.35 | 3.26 | 3.91 |
| CC[C@]12C=CCN3CC[C@]4(C(=C(C(=O)OC)C1)Nc1ccccc14)[C@@H]32 [Tabersonine] | 17.7% and 27% | 30.1 | 19.1 | 18.7 | 11.3 | 4.06 | 7.01 | 14.7 |
| Cc1cccc([C@H](C)c2c[nH]cn2)c1C [Dexmedetomidine] | 97.4% and 102% | 98.5 | 95.6 | 101 | 105 | 102 | 114 | 95.9 |
| CCN(C)C(=O)Oc1cccc([C@H](C)N(C)C)c1 [Rivastigmine tartrate (Exelon)] | 103% and 106% | 101 | 101 | 105 | 99.5 | 108 | 104 | 113 |
